The results in this text go back to PubChem BioAssay (NCATS).

The nature of assay [1]: S16 Schwann cell viability assay (CellTiter-Glo assay) (AID 624031).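 Also: cellular ATP luminescence as a viability measure; nearly all actives have a fitted effect of over 70% in size.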 The following applies: S16 rat Schwann cells viability, 24 h; series mostly up to 57.5 µM. The procedure, abridged:
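Native S16 rat Schwann cells in DMEM/10% FBS without phenol red were incubated overnight, then exposed to compounds for 24 h at 37 °C/5% CO2. Viability was read as ATP luminescence (CellTiter-Glo), normalized to no-cell wells and DMSO (0%).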

The nature of assay [2]: S16 Schwann cell PMP22 intronic element firefly luciferase assay (AID 624032). Also: nearly all actives have a fitted effect of over 30% in size. Also: potency is read from the fitted curve at half-maximal effect. As to conditions: S16 rat Schwann cells, PMP22 element FLuc, 24 h; series mostly up to 57.5 µM. In short, it runs like this: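 Luciferase reporter of PMP22 intronic-element expression in stably transfected S16 rat Schwann cells, read by ONE-Glo luminescence after 24 h compound exposure at 37 C. Activity scaled between DMSO (0%) and positive-control PTC124; concentration-effect curves quality-classified.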

Assay [3] concerns the target Muscarinic acetylcholine receptor M1 (Rattus norvegicus) (UniProt P08482). In words: qHTS Assay for Antagonists of Acetylcholine Muscarinic M1 Receptor: Kinetic Measurement of Intracellular Calcium Response (AID 943). Also: nearly all actives have a fitted effect of over 75% in size. Also: potency is read from the fitted curve at half-maximal effect. As to conditions: M1-expressing cells, kinetic intracellular calcium fluorescence; series mostly up to 35.3 µM. The procedure, abridged: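 Antagonism measured as reduction of carbachol-evoked (EC80, 100 nM final) calcium flux in rat M1-CHO cells after 10 min compound exposure. Fluo-4 signal read kinetically; ratio of maximal to basal fluorescence.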

Assay [4] is described as follows: S16 Schwann cell PMP22 intronic element beta-lactamase assay (AID 624044; calls by dose curve; also: nearly all actives have a fitted effect of over 15% in size). The following applies: S16 rat Schwann cells, PMP22 element beta-lactamase FRET, 24 h; series mostly up to 38.3 µM. In short, it runs like this:
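Beta-lactamase reporter under a PMP22 intronic regulatory element in stable S16 rat Schwann cells; 24 h compound exposure. 460 nm blue signal normalized between DMSO (0%) and potassium clavulanate, with 535 nm FRET tracking viability; curves classed by r2 and response.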

Assay [5] concerns 3D7. Nature of the assay: qHTS profiling for inhibitors of Plasmodium falciparum proliferation (AID 504749). Also: nearly all actives have a fitted effect of over 60% in size. Also: potency is read from the fitted curve at half-maximal effect. The following applies: P. falciparum in erythrocytes, SYBR Green DNA, 72 h; series mostly up to 28.7 µM. In short, it runs like this:
(§1)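 SYBR Green fluorescence of parasite DNA, read after lysis and overnight dark incubation, measured growth over 72 h in erythrocyte culture at 0.3% parasitemia and 2.5% hematocrit. Data normalised to DMSO and 0.29 uM artemisinin, with plate-drift correction.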

The subject of assay [6] is AA1029. Described as above. The following applies: P. falciparum in erythrocytes, SYBR Green DNA, 72 h; series mostly up to 28.7 µM. In short, it runs like this:
as §1

The subject of assay [7] is C2A. The assay is described as above. As to conditions: P. falciparum in erythrocytes, SYBR Green DNA, 72 h; series mostly up to 28.7 µM. The procedure, abridged:
as §1

Assay [8] deals with CP211. The description is as above. The following applies: P. falciparum in erythrocytes, SYBR Green DNA, 72 h; series mostly up to 28.7 µM. The procedure, abridged: as §1
The subject of assay [9] is CP215. Described as above. As to conditions: P. falciparum in erythrocytes, SYBR Green DNA, 72 h; series mostly up to 28.7 µM. The procedure, abridged: as §1
Assay [10] concerns CP217. Described as above. As to conditions: P. falciparum in erythrocytes, SYBR Green DNA, 72 h; series mostly up to 28.7 µM. The procedure, abridged: as §1
The test system of assay [11] is CP250. The assay is described as above. The following applies: P. falciparum in erythrocytes, SYBR Green DNA, 72 h; series mostly up to 28.7 µM. In short, it runs like this: as §1
For assay [12], the system named is CP252. Described as above. The following applies: P. falciparum in erythrocytes, SYBR Green DNA, 72 h; series mostly up to 28.7 µM. In short, it runs like this: as §1
For assay [13], the system named is CP256. The description is as above. As to conditions: P. falciparum in erythrocytes, SYBR Green DNA, 72 h; series mostly up to 28.7 µM. In short, it runs like this: as §1
The test system of assay [14] is CP291. The description is as above. As to conditions: P. falciparum in erythrocytes, SYBR Green DNA, 72 h; series mostly up to 28.7 µM. In short, it runs like this:
as §1

Assay [15] concerns CP315. The description is as above. As to conditions: P. falciparum in erythrocytes, SYBR Green DNA, 72 h; series mostly up to 28.7 µM. The procedure, abridged: as §1
The test system of assay [16] is CP325. Described as above. The following applies: P. falciparum in erythrocytes, SYBR Green DNA, 72 h; series mostly up to 28.7 µM. The procedure, abridged: as §1
For assay [17], the system named is CP329. Described as above. As to conditions: P. falciparum in erythrocytes, SYBR Green DNA, 72 h; series mostly up to 28.7 µM. In short, it runs like this: as §1
For assay [18], the system named is GB4. The description is as above. As to conditions: P. falciparum in erythrocytes, SYBR Green DNA, 72 h; series mostly up to 28.7 µM. In short, it runs like this: as §1
The subject of assay [19] is N140. Described as above. As to conditions: P. falciparum in erythrocytes, SYBR Green DNA, 72 h; series mostly up to 28.7 µM. The procedure, abridged: as §1
Assay [20] deals with Androgen receptor (Homo sapiens) (UniProt P10275). Nature of the assay: qHTS assay for small molecule antagonists of androgen receptor signaling (AID 588516; active = well fitted curve in the direction sought with a large enough effect in the signal ratio, with a control signal flat, not every such curve was filed as active; the % refers to the signal ratio). The following applies: AR-UAS-bla HEK293, beta-lactamase ratio, antagonist mode, 16 h; series mostly up to 76.8 µM. The procedure, abridged:
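HEK293 AR-UAS-bla cells, 10% dialyzed FBS medium; cpd titration + R1881 10 nM final, 16 h 37 C; CCF4 2 h RT; FRET ratio; IC50/efficacy via Hill fit.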

SMILES strings stand for the structures. Results filed as inconclusive are left out. The source made the active and inactive calls. Unless noted, calls follow the shape of the dose curve; as a rule, active = well fitted curve in the direction sought with a large enough effect; inconclusive = small, poorly fitted or top-dose-only effect, or another doubt; inactive = no such curve, though single readings can be large; an effect the other way counts as inactive or inconclusive.

Androgen receptor (Homo sapiens), sequence (P10275 whole entry, looked up): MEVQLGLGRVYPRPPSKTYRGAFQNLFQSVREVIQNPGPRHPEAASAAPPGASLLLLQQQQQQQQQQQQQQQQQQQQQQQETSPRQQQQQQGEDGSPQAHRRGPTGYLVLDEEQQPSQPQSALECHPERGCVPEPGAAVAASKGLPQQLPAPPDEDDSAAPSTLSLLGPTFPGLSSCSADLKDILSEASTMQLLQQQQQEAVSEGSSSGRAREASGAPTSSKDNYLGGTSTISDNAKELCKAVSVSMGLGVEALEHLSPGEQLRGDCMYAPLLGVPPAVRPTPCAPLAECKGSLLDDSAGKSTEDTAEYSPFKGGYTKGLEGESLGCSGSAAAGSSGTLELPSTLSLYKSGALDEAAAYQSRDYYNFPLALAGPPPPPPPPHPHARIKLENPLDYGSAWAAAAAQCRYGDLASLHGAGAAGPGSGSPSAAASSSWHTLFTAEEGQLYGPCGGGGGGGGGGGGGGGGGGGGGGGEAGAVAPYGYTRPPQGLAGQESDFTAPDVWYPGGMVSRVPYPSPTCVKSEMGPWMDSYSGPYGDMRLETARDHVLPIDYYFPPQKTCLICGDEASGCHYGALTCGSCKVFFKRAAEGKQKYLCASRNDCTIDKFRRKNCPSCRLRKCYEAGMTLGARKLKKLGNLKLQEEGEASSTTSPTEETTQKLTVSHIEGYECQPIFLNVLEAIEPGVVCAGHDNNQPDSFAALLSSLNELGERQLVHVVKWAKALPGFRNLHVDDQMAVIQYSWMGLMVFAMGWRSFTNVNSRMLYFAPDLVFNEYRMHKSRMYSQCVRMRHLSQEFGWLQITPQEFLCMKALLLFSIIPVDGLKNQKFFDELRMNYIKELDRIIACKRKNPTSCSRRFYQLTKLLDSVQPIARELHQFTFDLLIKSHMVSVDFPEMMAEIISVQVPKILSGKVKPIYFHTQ
Muscarinic acetylcholine receptor M1 (Rattus norvegicus), sequence (P08482 whole entry, looked up): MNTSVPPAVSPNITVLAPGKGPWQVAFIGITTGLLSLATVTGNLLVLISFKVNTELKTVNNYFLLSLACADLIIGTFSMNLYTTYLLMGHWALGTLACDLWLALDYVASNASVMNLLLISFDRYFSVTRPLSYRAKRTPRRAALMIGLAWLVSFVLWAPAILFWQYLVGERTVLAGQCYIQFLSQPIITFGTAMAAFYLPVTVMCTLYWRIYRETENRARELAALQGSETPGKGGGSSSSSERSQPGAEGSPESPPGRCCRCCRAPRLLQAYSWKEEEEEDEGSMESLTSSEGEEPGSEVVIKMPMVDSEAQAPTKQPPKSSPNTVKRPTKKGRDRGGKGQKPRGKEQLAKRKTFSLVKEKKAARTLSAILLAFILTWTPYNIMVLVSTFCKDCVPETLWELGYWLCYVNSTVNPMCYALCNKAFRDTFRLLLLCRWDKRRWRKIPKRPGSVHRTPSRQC

Consider `C=C(NC(=O)C(=C)NC(=O)c1csc(C2=N[C@@H]3c4csc(n4)[C@@H]4NC(=O)c5csc(n5)[C@@H]([C@](C)(O)[C@H](C)O)NC(=O)[C@@H]5CSC(=N5)/C(=C/C)NC(=O)[C@@H]([C@H](C)O)NC(=O)c5csc(n5)[C@]3(CC2)NC(=O)[C@@H](C)NC(=O)C(=C)NC(=O)[C@@H](C)NC(=O)[C@@H]([C@@H](C)CC)N[C@H]2C=Cc3c([C@H](C)O)cc(nc3[C@@H]2O)C(=O)O[C@H]4C)n1)C(N)=O`, for which the Potency result in assay [1] was “inactive”. Further, the Potency in [2] is 8.7 µM (active).

For the compound `CN1[C@@H]2CC[C@H]1CC(NC(=O)c1nn(C)c3ccccc13)C2` (stereo partly drawn), the Potency entry in assay [3] was “inactive”.

For the compound `C[C@@H](COc1ccc(/C=C\c2ccccc2)cc1)[N+](C)(C)C`, the Potency in [3] was 4.47 µM (active).

Take `C[C@@H]1C[C@H]2[C@H]3C[C@@H](F)C4=CC(=O)C=C[C@]4(C)[C@@]3(Cl)[C@@H](O)C[C@@]2(C)[C@@H]1C(=O)COC(=O)C(C)(C)C`: the Potency result in assay [1], in [2], in assay [6], in [7], in assay [8] and in [9] was “inactive” in each case. The Potency entry in [10], in assay [11], in [12], in assay [13], in [14] and in [15] was “inactive” each time. The Potency entry in assay [16], in assay [17], in assay [18] and in assay [19] was “inactive” in each case. Moreover, the compound was classed as inactive in assay [4]. The Potency in [5] is 12.6 µM (active).

Take `c1ccc2c(c1)ccc1ccccc12`: the outcome in assay [20] was inactive.

On to `C(=C/c1ccccc1)/CN1CCN(C(c2ccccc2)c2ccccc2)CC1`, for which the call in assay [4] was inactive. The Potency result in assay [6], in assay [7], in [8], in assay [10], in assay [11] and in [12] was “inactive” each time. Besides, the Potency entry in [13], in assay [15], in [16], in [17] and in assay [19] was “inactive” in each case.

In the case of `Cc1c(C(=O)O)c(O)cc2c1C(=O)c1c(O)c([C@H]3O[C@H](CO)[C@@H](O)[C@H](O)[C@H]3O)c(O)c(O)c1C2=O`, in assay [4], the compound was called inactive. Further, the Potency entry in [5], in assay [6], in [7], in [8], in assay [9] and in assay [10] was “inactive” each time. Further, the Potency result in assay [11], in [12], in assay [13], in [14], in assay [15] and in assay [16] was “inactive” each time. Also, the Potency entry in assay [17], in assay [18] and in assay [19] was “inactive” in each case.

Regarding `Nc1cc([N+](=O)[O-])ccc1O`, the outcome in [20] was inactive.

Regarding `C/C=C/C=C/C=O`, the outcome in assay [20] was inactive.
